Source: PubChem BioAssay (NCI)
About 83,000 compounds went through this panel and 20% of them were active in at least one assay; those are over-represented in the sample as a whole.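 Assay: single dose, 48 h. Readout: percent growth (0 = no net growth; negative = cell death). Active: <10.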 Calls of active or inactive are those of the source.

What was measured:
Test in all cases: NCI-60 one-dose screen, 48 h (100 = growth as untreated, 0 = no growth, -100 = all killed)
Settings in all cases: 10 µM unless noted
[1] = tested on: NCI-H23 lung
[2] = tested on: NCI-H226 lung
[3] = tested on: NCI-H322M lung
[4] = tested on: HOP-62 NSCLC
[5] = tested on: NCI-H460 lung
[6] = tested on: HOP-92 NSCLC
[7] = tested on: NCI-H522 lung
[8] = tested on: A549/ATCC NSCLC
[9] = tested on: 786-0 renal
[10] = tested on: COLO 205 colon
[11] = tested on: DU-145 prostate
[12] = tested on: K-562 leukemia
[13] = tested on: MALME-3M melanoma
[14] = tested on: MDA-MB-231 breast
[15] = tested on: RXF 393 renal
[16] = tested on: SF-268 CNS
[17] = tested on: SF-295 CNS
[18] = tested on: SF-539 CNS
[19] = tested on: UACC-257 melanoma
[20] = tested on: M14 melanoma

Measured: growth

N#Cc1ccccc1-c1ccc(CN2C(=O)S/C(=C\c3ccc(Br)cc3)C2=O)cc1
inactive: [1] 96.6% | [2] 86.9% | [3] 101% | [4] 94.8% | [5] 106% | [6] 94.6% | [7] 94.8% | [8] 97.3% | [9] 99.3% | [10] 111% | [11] 105% | [12] 93.8% | [13] 96.8% | [14] 95.9% | [15] 104% | [16] 99.4% | [17] 93.1% | [18] 99.7% | [19] 92.3% | [20] 98.2%

Nc1nc2ccccc2c2c(=O)c3cc(Cl)ccc3sc12
inactive: [1] 87.5% | [2] 92.7% | [3] 91.8% | [4] 89.7% | [5] 86.2% | [6] 81.3% | [7] 93.4% | [8] 93.9% | [9] 98.5% | [10] 114% | [11] 14.6% | [12] 96.1% | [13] 108% | [14] 84.7% | [15] 108% | [16] 13% | [17] 96.2% | [18] 95.5% | [19] 99.1% | [20] 105%

O=S(=O)(N=C1C(Cl)=C(Cl)C(=NS(=O)(=O)c2ccccc2)C(Cl)=C1Cl)c1ccccc1
inactive: [1] 73.3% | [2] 97.5% | [3] 97.4% | [4] 91.5% | [5] 39.1% | [6] 134% | [7] 39.3% | [8] 74.4% | [9] 118% | [10] 98.4% | [11] 20.5% | [12] 65.6% | [13] 113% | [14] 98.8% | [15] 64.7% | [16] 87.1% | [17] 64.2% | [18] 109% | [19] 68.9% | [20] 94.1%

c1ccc(-c2ccc3c(c2)C2(CCNCC2)CN3)cc1
inactive: [1] 86.3% | [2] 95.9% | [3] 102% | [4] 95.2% | [5] 95.8% | [6] 86.1% | [7] 88.3% | [8] 112% | [9] 95.1% | [10] 103% | [11] 99% | [12] 90% | [13] 94.1% | [14] 85.1% | [15] 112% | [16] 87.4% | [17] 98.6% | [18] 97.8% | [19] 119% | [20] 92.3%

Cc1ccc(C(=O)c2ccc(CC(=O)N/N=C/c3cccc(O)c3O)n2C)cc1
active: [5] 8.65%
inactive: [1] 45.4% | [2] 69.1% | [3] 54.4% | [4] 49.9% | [6] 56.3% | [7] 48.8% | [8] 58.7% | [9] 76.4% | [10] 63% | [11] 49.3% | [12] 30.4% | [13] 58.7% | [14] 45.3% | [15] 29.7% | [16] 37.2% | [17] 83.5% | [18] 33.8% | [19] 89.7% | [20] 28.5%

Cn1cc(-c2csc(-c3cn(C)c4ccccc34)n2)c2cnccc21
inactive: [1] 83.2% | [2] 112% | [3] 66.6% | [4] 42.1% | [6] 55.5% | [7] 16.7% | [8] 15.3% | [11] 29.2% | [16] 45.1%
active: [5] -46.2% | [9] -87.9% | [10] -68% | [12] -39.2% | [13] -92.4% | [14] -17.7% | [15] -40.7% | [17] -73.1% | [18] -87% | [19] -58.2% | [20] -82.6%

Nc1nc(N(Cc2ccccc2)c2ccccc2)c2cn[nH]c2n1
inactive: [1] 81.7% | [2] 98.3% | [3] 94.2% | [4] 70% | [5] 75.8% | [6] 62.1% | [7] 90.1% | [8] 71.4% | [9] 72.3% | [10] 58.8% | [11] 88.2% | [12] 23.9% | [13] 62.8% | [14] 62.1% | [15] 67.6% | [16] 73.8% | [17] 51.5% | [18] 68.8% | [19] 99.7% | [20] 33.5%

NCCCNc1nc2ccccc2c2c(=O)c3cc(Cl)ccc3sc12
active: [4] -82.9% | [5] -83.8% | [6] -7.36% | [7] -83.6% | [8] -18.4% | [9] 2.76% | [10] -83.6% | [11] -76.9% | [12] -70.1% | [13] -38.3% | [14] -82.9% | [17] 4.81% | [20] -48.2%
inactive: [1] 45.7% | [2] 93.1% | [3] 39.5% | [15] 47.1% | [16] 37.7% | [18] 55.7% | [19] 74.9%

CS(=O)(=O)Nc1cc(-c2ccc3ncnc(Nc4ccc(F)c(Cl)c4)c3c2)ccc1Cl
inactive: [1] 48.9% | [2] 70.1% | [3] 24.7% | [4] 64.7% | [5] 44.7% | [7] 19% | [8] 31.6% | [9] 50.3% | [10] 58.7% | [11] 39.8% | [12] 39.4% | [13] 53.4% | [14] 54.3% | [15] 22% | [16] 52.7% | [17] 15.6% | [18] 52.1% | [19] 59.6% | [20] 46.8%
active: [6] -6.71%

COc1ccc(C2C3=C(COC3=O)N(CCO)c3cc4c(cc32)OCO4)cc1OC (stereo not given)
inactive: [1] 73.6% | [2] 115% | [3] 104% | [4] 70.6% | [5] 95.8% | [6] 68.7% | [7] 66.2% | [8] 90.7% | [9] 84% | [10] 83.6% | [11] 100% | [12] 52% | [13] 104% | [14] 101% | [15] 81.4% | [16] 91% | [17] 62.6% | [18] 91.9% | [19] 90.6% | [20] 68.6%

CCCCNC(=O)c1ccc2c(c1)nc(-c1ccccc1)n2C1CCCCC1
inactive: [1] 92.3% | [2] 109% | [3] 90.5% | [4] 77.3% | [5] 109% | [6] 105% | [7] 80.9% | [8] 95.9% | [9] 92.7% | [10] 88.9% | [11] 103% | [12] 75.8% | [13] 100% | [14] 96.1% | [15] 120% | [16] 104% | [17] 95.4% | [18] 105% | [19] 109% | [20] 89.8%

O=C(C1=Cc2cc3ccccc3n2Cc2cnnn21)c1ccc(F)cc1
inactive: [1] 98.9% | [2] 98.8% | [3] 99.1% | [4] 109% | [5] 106% | [6] 102% | [7] 91.3% | [8] 96.3% | [9] 99.1% | [10] 117% | [11] 97.7% | [12] 87.4% | [13] 101% | [14] 105% | [15] 103% | [16] 100% | [17] 97.8% | [18] 101% | [19] 107% | [20] 107%

COc1ccc(C(c2cc(OC)c(OC)c(OC)c2)N2CCCCC2)cc1 (stereo not given)
inactive: [1] 59.3% | [2] 55.5% | [3] 47.9% | [4] 29.8% | [5] 19.4% | [6] 44.1% | [7] 19.9% | [8] 49.1% | [9] 38.8% | [10] 16.1% | [11] 64.2% | [12] 18% | [13] 55.3% | [14] 53.1% | [15] 26% | [16] 47.2% | [17] 18.7% | [18] 27.7% | [19] 54.9% | [20] 23.3%

Fc1cccc(-c2nc(-c3c[nH]c4ncccc34)cs2)c1
active: [13] 0.186% [100 µM]
inactive: [1] 64.2% [100 µM] | [2] 53.1% [100 µM] | [3] 59.1% [100 µM] | [4] 48.9% [100 µM] | [5] 40.5% [100 µM] | [6] 38.3% [100 µM] | [7] 81.5% [100 µM] | [8] 33.9% [100 µM] | [9] 62.3% [100 µM] | [10] 76.9% [100 µM] | [11] 63.8% [100 µM] | [12] 94% [100 µM] | [14] 44.6% [100 µM] | [15] 51.7% [100 µM] | [16] 45.5% [100 µM] | [17] 17.2% [100 µM] | [18] 56.1% [100 µM] | [19] 99.3% [100 µM] | [20] 22.2% [100 µM]
